From PubChem BioAssay (NCI)
Compounds without any hit were thinned out: in the full panel of roughly 83,000, 20% have a hit.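 The endpoint reported here, percent growth, reads 100 for growth as untreated, 0 for no net growth and -100 for all cells dead.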 Values without a mark were called inactive. Activity calls are given as the source filed them. The calls were made as follows: active = growth percent below 10; inactive = the rest.

What was measured:
Assay in all cases: NCI-60 one-dose screen, 48 h (100 = growth as untreated, 0 = no growth, -100 = all killed)
Conditions in all cases: 10 µM
RPMI-8226 leukemia = tested on: RPMI-8226 leukemia
OVCAR-8 ovarian = tested on: OVCAR-8 ovarian
OVCAR-5 ovarian = tested on: OVCAR-5 ovarian
OVCAR-4 ovarian = tested on: OVCAR-4 ovarian
SK-OV-3 ovarian = tested on: SK-OV-3 ovarian
IGROV1 ovarian = tested on: IGROV1 ovarian
OVCAR-3 ovarian = tested on: OVCAR-3 ovarian
HS 578T breast = tested on: HS 578T breast
NCI/ADR-RES ovarian = tested on: NCI/ADR-RES ovarian
T-47D breast = tested on: T-47D breast
BT-549 breast = tested on: BT-549 breast
MDA-MB-435 melanoma = tested on: MDA-MB-435 melanoma
SW-620 colon = tested on: SW-620 colon
MCF7 breast = tested on: MCF7 breast
HCT-116 colon = tested on: HCT-116 colon
HCC-2998 colon = tested on: HCC-2998 colon
KM12 colon = tested on: KM12 colon

## COc1cc(Nc2ccnc(NCCNc3ccnc4cc(Cl)ccc34)n2)cc(OC)c1
RPMI-8226 leukemia
  growth: -42.7% (active)
OVCAR-8 ovarian
  growth: 45.4%
OVCAR-5 ovarian
  growth: 43.9%
OVCAR-4 ovarian
  growth: 42.4%
SK-OV-3 ovarian
  growth: 75.1%
IGROV1 ovarian
  growth: 23.6%
OVCAR-3 ovarian
  growth: 56.8%
HS 578T breast
  growth: 63.7%
NCI/ADR-RES ovarian
  growth: 67.9%
T-47D breast
  growth: 15.5%
BT-549 breast
  growth: 51.4%
MDA-MB-435 melanoma
  growth: -50.7% (active)
SW-620 colon
  growth: 19.9%
MCF7 breast
  growth: 8.25% (active)
HCT-116 colon
  growth: -20.2% (active)
HCC-2998 colon
  growth: 29.7%
KM12 colon
  growth: 55.3%

## COc1cc(-c2cc(/C=C3\C(=O)Nc4cc(Cl)ccc43)[nH]n2)cc(OC)c1OC
RPMI-8226 leukemia
  growth: -28% (active)
OVCAR-8 ovarian
  growth: 23.9%
OVCAR-5 ovarian
  growth: 65%
OVCAR-4 ovarian
  growth: 19%
SK-OV-3 ovarian
  growth: 74.2%
IGROV1 ovarian
  growth: 4.31% (active)
OVCAR-3 ovarian
  growth: 40.6%
HS 578T breast
  growth: 12.6%
NCI/ADR-RES ovarian
  growth: 10.2%
T-47D breast
  growth: 24.9%
BT-549 breast
  growth: 47.6%
MDA-MB-435 melanoma
  growth: -0.685% (active)
SW-620 colon
  growth: 41.4%
MCF7 breast
  growth: -4.15% (active)
HCT-116 colon
  growth: 14.2%
HCC-2998 colon
  growth: 70%
KM12 colon
  growth: 9.09% (active)

## COc1ccc(C2=Nc3c(C)nn(-c4ccccc4)c3NC(c3ccc(Oc4ccnc5cc(Cl)ccc45)c(OC)c3)C2)cc1 (stereo not given)
RPMI-8226 leukemia
  growth: 56.7%
OVCAR-8 ovarian
  growth: 75.2%
OVCAR-5 ovarian
  growth: 95.2%
OVCAR-4 ovarian
  growth: 43%
SK-OV-3 ovarian
  growth: 74.7%
IGROV1 ovarian
  growth: 73.4%
OVCAR-3 ovarian
  growth: 79.9%
HS 578T breast
  growth: 78.6%
NCI/ADR-RES ovarian
  growth: 79.9%
T-47D breast
  growth: 61.9%
BT-549 breast
  growth: 93%
MDA-MB-435 melanoma
  growth: 80.4%
SW-620 colon
  growth: 81.7%
MCF7 breast
  growth: 60.6%
HCT-116 colon
  growth: 45.6%
HCC-2998 colon
  growth: 89.7%
KM12 colon
  growth: 85.4%

## Cn1c([N+](=O)[O-])cnc1/C=C1\Oc2ccc(Cl)cc2C1=O
RPMI-8226 leukemia
  growth: 0.916% (active)
OVCAR-8 ovarian
  growth: -17.3% (active)
OVCAR-5 ovarian
  growth: -20.4% (active)
OVCAR-4 ovarian
  growth: -4.09% (active)
SK-OV-3 ovarian
  growth: -10.2% (active)
IGROV1 ovarian
  growth: -19.3% (active)
OVCAR-3 ovarian
  growth: -26.8% (active)
HS 578T breast
  growth: -24.1% (active)
NCI/ADR-RES ovarian
  growth: 2.61% (active)
T-47D breast
  growth: 78.1%
BT-549 breast
  growth: -35.7% (active)
MDA-MB-435 melanoma
  growth: -62.7% (active)
SW-620 colon
  growth: -61.6% (active)
MCF7 breast
  growth: 1.32% (active)
HCC-2998 colon
  growth: -58.6% (active)
KM12 colon
  growth: -37% (active)

## O=c1oc2cc(OS(=O)(=O)c3ccccc3)ccc2c2c1CCCCC2
RPMI-8226 leukemia
  growth: 23.4%
OVCAR-8 ovarian
  growth: 60.4%
OVCAR-5 ovarian
  growth: 83%
OVCAR-4 ovarian
  growth: 53.7%
SK-OV-3 ovarian
  growth: 84.3%
IGROV1 ovarian
  growth: 83.4%
OVCAR-3 ovarian
  growth: 81.5%
HS 578T breast
  growth: 75.6%
NCI/ADR-RES ovarian
  growth: 56%
T-47D breast
  growth: 24.8%
BT-549 breast
  growth: 59.9%
MDA-MB-435 melanoma
  growth: 64.7%
SW-620 colon
  growth: 44.2%
HCT-116 colon
  growth: 29%
HCC-2998 colon
  growth: 59.1%
KM12 colon
  growth: 41.1%

## COc1cc(-c2nc(Nc3nc4ccccc4s3)[nH]c(=O)c2C#N)cc(OC)c1O
RPMI-8226 leukemia
  growth: 89.9%
OVCAR-8 ovarian
  growth: 99%
OVCAR-5 ovarian
  growth: 109%
OVCAR-4 ovarian
  growth: 109%
SK-OV-3 ovarian
  growth: 108%
IGROV1 ovarian
  growth: 128%
OVCAR-3 ovarian
  growth: 104%
HS 578T breast
  growth: 107%
NCI/ADR-RES ovarian
  growth: 111%
T-47D breast
  growth: 102%
BT-549 breast
  growth: 98.1%
MDA-MB-435 melanoma
  growth: 120%
SW-620 colon
  growth: 110%
MCF7 breast
  growth: 95.7%
HCC-2998 colon
  growth: 104%
KM12 colon
  growth: 114%

## O=C1/C(=C\c2ccccc2)CN(C(=O)c2ccccc2)C/C1=C\c1ccccc1
RPMI-8226 leukemia
  growth: -27% (active)
OVCAR-8 ovarian
  growth: 14.3%
OVCAR-5 ovarian
  growth: 70.5%
OVCAR-4 ovarian
  growth: 36.5%
SK-OV-3 ovarian
  growth: 50.1%
IGROV1 ovarian
  growth: 26.6%
OVCAR-3 ovarian
  growth: -12.2% (active)
HS 578T breast
  growth: -14.8% (active)
NCI/ADR-RES ovarian
  growth: 21.9%
T-47D breast
  growth: 48.7%
BT-549 breast
  growth: 2.1% (active)
MDA-MB-435 melanoma
  growth: -49.6% (active)
SW-620 colon
  growth: -62.3% (active)
HCC-2998 colon
  growth: -77.9% (active)

## COc1ccc(/C=C2/CN(C(=O)c3ccc(C)cc3)C/C(=C\c3ccc(OC)cc3)C2=O)cc1
RPMI-8226 leukemia
  growth: -6.11% (active)
OVCAR-8 ovarian
  growth: 88.9%
OVCAR-5 ovarian
  growth: 109%
OVCAR-4 ovarian
  growth: 83.8%
SK-OV-3 ovarian
  growth: 99.1%
IGROV1 ovarian
  growth: 89.8%
OVCAR-3 ovarian
  growth: 90.7%
HS 578T breast
  growth: 92%
NCI/ADR-RES ovarian
  growth: 86.7%
T-47D breast
  growth: 69.3%
MDA-MB-435 melanoma
  growth: 41.3%
SW-620 colon
  growth: 71.3%
MCF7 breast
  growth: 32.8%
HCT-116 colon
  growth: -27% (active)
HCC-2998 colon
  growth: 71.3%

## CC1(C)OC2=C(CC1Br)C(=O)C(=O)c1ccccc12 (stereo not given)
RPMI-8226 leukemia
  growth: -28.1% (active)
OVCAR-8 ovarian
  growth: -46.4% (active)
OVCAR-5 ovarian
  growth: -80.5% (active)
OVCAR-4 ovarian
  growth: -99.4% (active)
SK-OV-3 ovarian
  growth: 77.8%
IGROV1 ovarian
  growth: -80.2% (active)
OVCAR-3 ovarian
  growth: -96.5% (active)
HS 578T breast
  growth: 8.65% (active)
NCI/ADR-RES ovarian
  growth: -44.7% (active)
T-47D breast
  growth: -45.4% (active)
BT-549 breast
  growth: -99.2% (active)
MDA-MB-435 melanoma
  growth: -87.4% (active)
SW-620 colon
  growth: -81.5% (active)
HCT-116 colon
  growth: -57% (active)
HCC-2998 colon
  growth: -19.7% (active)
KM12 colon
  growth: -93% (active)

## CN(C)CCCn1c(=O)c2ccccc2c2cnc3[nH]ccc3c21
RPMI-8226 leukemia
  growth: -23.6% (active)
OVCAR-8 ovarian
  growth: 6.28% (active)
OVCAR-5 ovarian
  growth: 19.5%
OVCAR-4 ovarian
  growth: 2.71% (active)
SK-OV-3 ovarian
  growth: 4.51% (active)
IGROV1 ovarian
  growth: 9.28% (active)
OVCAR-3 ovarian
  growth: 17.9%
HS 578T breast
  growth: 24.8%
NCI/ADR-RES ovarian
  growth: 26.5%
T-47D breast
  growth: -11.3% (active)
BT-549 breast
  growth: 34.1%
MDA-MB-435 melanoma
  growth: 11.9%
SW-620 colon
  growth: 5.02% (active)
HCT-116 colon
  growth: 2.85% (active)
HCC-2998 colon
  growth: 30.3%
KM12 colon
  growth: 9.58% (active)
